Assay results from PubChem BioAssay (NCI).
This is part of a sample that, as a whole, favours compounds with a hit. Of some 79,000 tested, about 15% had one in any assay. Values without a mark were called inactive. The source made the active and inactive calls. Rule as the data show it: active = growth inhibition above about 70%; inactive = the rest.

Legend:
[1] = NCI Yeast Anticancer Drug Screen. Data for the rad50 strain (AID 155);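 also: 0% = growth of vehicle-only cultures of the same strain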; details: S. cerevisiae rad50 strain growth inhibition; at 50.0 µM; active compounds read high
How it was run: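 Vehicle-treated cultures provide the reference for the growth inhibition reported for compound-exposed, repair-deficient yeast.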

[2] = NCI Yeast Anticancer Drug Screen. Data for the mec2-1 strain (AID 157); details: S. cerevisiae mec2-1 strain, at 50.0 µM, active compounds read high
How it was run: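 Yeast mec2-1 mutant treated with compound. Readout: growth inhibition vs vehicle controls.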

[3] = NCI Yeast Anticancer Drug Screen. Data for the sgs1 mgt1 strain (AID 161);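 also: 0% = growth of cultures given vehicle only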; details: S. cerevisiae sgs1 mgt1 strain, at 50.0 µM, active compounds read high
How it was run: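 Read-out: growth inhibition vs vehicle controls. Cells: mutant yeast strain deficient in DNA damage repair.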

[4] = NCI Yeast Anticancer Drug Screen. Data for the cln2 rad14 strain (AID 165);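 also: 0% = growth equal to vehicle treated cultures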; details: S. cerevisiae cln2 rad14 strain, at 50.0 µM, active compounds read high
How it was run: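 cln2 rad14 yeast strain; compound exposure; growth inhibition read vs vehicle controls.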

[5] = NCI Yeast Anticancer Drug Screen. Data for the bub3 strain (AID 167); details: S. cerevisiae bub3 mutant strain, at 50.0 µM, active compounds read high
How it was run: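 Mutant yeast screening strain plus compound; vehicle-treated cultures serve as the 0% inhibition reference.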

[6] = NCI Yeast Anticancer Drug Screen. Data for the mlh1 rad18 strain (AID 175); details: S. cerevisiae mlh1 rad18 strain growth inhibition; at 50.0 µM; active compounds read high
How it was run: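 Yeast w/ defined DNA-repair lesions; compound exposure; growth vs vehicle controls → % inhibition.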

Row | SMILES | growth inhibition [1] | growth inhibition [2] | growth inhibition [3] | growth inhibition [4] | growth inhibition [5] | growth inhibition [6]
1 | CCOc1ccccc1N1C(=O)CSC1=S | 15.2% | 14.2% | 51.2% | -14% | 48.9% | 30.2%
2 | Nc1c(C(=O)Nc2ccc(S(N)(=O)=O)cc2)[n+]([O-])c2ccccc2[n+]1[O-] | -7.9% | -9.8% | 0.5% | 1% | -9.95% | -6.45%
3 | CC(C)(C)N(OC(=O)c1ccc(C#N)cc1)c1ccccc1 | 15.4% | 11.6% | 3.55% | 7.75% | 4.2% | 3.35%
4 | O=C(O)CCn1ccc2ccccc21 | 3.65% | -0.55% | 4.8% | 5.9% | 3.1% | 1.6%
5 | CCCCNc1nc(Cl)nc(C(F)(F)F)c1N | 7.35% | 2.45% | 6.55% | -29.8% | 1.4% | 1.35%
6 | Cc1ccc2nc(CC(=O)c3ccc4ccccc4c3)c(=O)[nH]c2c1 | 6.4% | 9.65% | 9.2% | 13.3% | 3.15% | 22.1%
7 | O=C(O)CC(CSCP(=O)(O)O)C(=O)O (stereo unspecified) | 6.95% | 1.55% | 3.05% | -7.85% | 1.45% | 15.7%
8 | COc1cc(NS(C)(=O)=O)ccc1Nc1c2ccc(N(C)C)cc2nc2cc(N(C)C)ccc12 | 29.1% | -4.8% | 1.05% | 6.7% | -8.6% | -9.85%
9 | CC(=O)Nc1cc2cc(NC=C(C#N)C#N)ccc2oc1=O | -1.8% | -27.3% | 14.1% | 15.9% | 18.3% | -2.5%
10 | NC(CSC(=O)c1ccccc1)C(=O)O (stereo unspecified) | -14.2% | -3.45% | -19.8% | -2.55% | -30.2% | -19.9%
11 | CCN(Cc1cc(Nc2ccnc3cc(Cl)ccc23)ccc1O)C(=O)N1CCN(C)CC1 | 10.7% | 6.1% | 20.5% | 15.8% | -7.55% | 11.1%
12 | NC(=O)n1ncc(Cl)c(Cl)c1=O | -7.25% | -1.5% | 2.1% | 4.3% | -1.8% | 7.35%
13 | COc1ccc(CCNC(=O)c2ccc(CSc3ccc(Cl)cc3)o2)cc1OC | 34.5% | 24.1% | 37.6% | 50.5% | 42.8% | 25.1%
14 | CCCCCCCCCCCCCCCCCC(=O)OCC(COC1OC(CS(=O)(=O)O)C(O)C(O)C1O)OC(=O)CCCCCCCCCCCCCCCCC (stereo unspecified) | 23.6% | 18.4% | 7.2% | 3.25% | -1.95% | 19.6%
15 | C/C(CC(C)(C)C)=N/O | -24.6% | -5.2% | -21.8% | -78.7% | -14.9% | -12.9%
16 | COc1ccc(NC(=O)/C(Cc2cc(=O)oc3cc(O)ccc23)=N\NC(C)(C)C)c(OC)c1 | -4.4% | 2.8% | 9.3% | 4% | -1.8% | 7.3%
17 | Cc1cccc(NC(=O)c2c(Cl)c(Cl)c(Cl)c(Cl)c2C(=O)O)c1C | 9.8% | 2% | 2.6% | -35.5% | 5.8% | 8.95%
18 | O=S1(=O)OC(c2ccc(O)cc2)(c2ccc(O)cc2)c2ccccc21 | 31.6% | -25.9% | 3.1% | 9% | -11.9% | 18.6%
19 | CCCCCCCCCCP(=O)(O)CCCCCCCCCC | 8.3% | -3.8% | 9.9% | -144% | 21.7% | -16.3%
20 | Nc1c(Cl)ncnc1Nc1ccc(O)cc1 | -3.85% | -1.2% | 5.2% | 5.8% | 24.8% | 1.4%
21 | Nc1ncnc(N)c1NC(=O)c1cccc(-c2ccccc2)c1 | 2.85% | 41.1% | 23.9% | 0.8% | 34.9% | -21.1%

Row | SMILES | growth inhibition [1] | growth inhibition [2] | growth inhibition [3] | growth inhibition [4] | growth inhibition [5] | growth inhibition [6]
22 | CCCCCCCCS(=O)(=O)NC | 0.95% | -9.8% | -8.75% | -10% | 16.4% | 5.7%
23 | Cc1cnc2nc(C)c(C)nc2n1 | 12.3% | 1.55% | 2.35% | -0.95% | -0.85% | 4.95%
24 | CC1(C)CCC2(C(=O)OC3OC(CO)C(O)C(O)C3O)CCC3(CO)C(=CCC4C5(C)CC(O)C(O)C(C)(C(=O)OC6OC(CO)C(O)C(O)C6O)C5CCC43C)C2C1 (stereo unspecified) | 2.3% | 4.45% | 17.6% | 23.2% | 19.3% | -92.2%
25 | C=C[C+](CCCC)C(=O)[O-] | -20.2% | -24.1% | -11.1% | -19.8% | -12.8% | -34.9%
26 | S=C(N/N=C\c1ccc(Cl)cc1Cl)Nc1ccc2cn[nH]c2c1 | 20% | 17.2% | 28.2% | -38% | 2% | 31.8%
27 | Cc1[nH]n(-c2ccccc2)c(=O)c1N=Nc1cccc(C(F)(F)F)c1 | 8.7% | 14.7% | 17.8% | -4.75% | 6.95% | 15.7%
28 | Cc1ccc(C(N)=O)cc1 | 20% | -8.65% | -1.55% | -31.1% | 17.9% | 42.1%
29 | O=C1COc2cc(O)cc(O)c21 | 9.8% | 3.7% | 7.85% | 3.9% | 19.5% | 7.75%
30 | c1ccc2c(c1)C(=C1c3ccccc3-c3ccccc31)c1ccccc1-2 | -6.4% | -18.1% | -0.3% | -34.8% | 6.85% | -2.1%
31 | O=C(O)CCSSCCC(=O)O | 7.25% | 6.5% | 10.8% | -1.65% | -4.1% | 10.8%
32 | CCOC(CN(CC)CC)OCC | -6.75% | -27.6% | -5.15% | 7.2% | -21.8% | 2.15%
33 | CCC(C(=O)c1ccccc1)C1(C(=O)OC)NC(=S)NC(=O)C1C#N (stereo unspecified) | 3.25% | -2.85% | -2.55% | -17.9% | -8.05% | 4%
34 | Nc1ncccc1C(=O)O | 2.55% | -1.05% | -2.8% | -12.1% | -0.35% | -3.05%
35 | Nc1ccc(CCCCc2ccc(Cl)cc2Cl)cc1 | 98.2% (active) | 98.2% (active) | 98.5% (active) | 98.1% (active) | 98% (active) | 98% (active)
36 | CCOc1ccccc1NC(=O)C(=O)Cc1nc2ccccc2s1 | -2.65% | 6.1% | -2% | -6.75% | -0.75% | 2.9%
37 | Cc1c(CCO)sc[n+]1CC(=O)c1ccccc1 | -14.5% | -19% | -3.7% | 1.55% | 2.3% | 1%
38 | O=S(=O)(/C=C/S(=O)(=O)c1ccccc1)c1ccccc1 | 98.4% (active) | 98.8% (active) | 98.8% (active) | 97.9% (active) | 98.5% (active) | 98.2% (active)
39 | CCCNc1ccc2c(c1)C(O)c1ccccc1-2 (stereo unspecified) | -4.65% | -5.1% | 5.35% | 2.4% | -4% | -2.95%
40 | CN(C)c1ccc(S(=O)(=O)c2ccc3nc(N)nc(N)c3c2)cc1 | 29.2% | 16.2% | 5.45% | -26.5% | -5.9% | 3.85%
41 | CN1CCCC1c1cccnc1.O=C(O)c1ccccc1O.O=C([O-])c1ccccc1[OH2+].O=C([O-])c1ccccc1[OH2+].[Mn+2] (stereo unspecified) | -3.05% | -0.4% | -24.7% | -30.7% | -29% | 4.15%
